In PubChem BioAssay AID651789 (National Center for Advancing Translational Sciences (NCATS), 2012):
Records with an inconclusive call do not appear. Activity calls are given as the source filed them. Calls come from the whole dose curve; as a rule, active = well fitted inhibition curve with a large enough effect; inconclusive = small, poorly fitted or top-dose-only effect; inactive = no such curve, though single readings can be large or run the other way.

Test: Acumen qHTS Assay for Inhibitors of the mTORC1 Signaling Pathway in WT MEF Cells: Hit Validation; note: nearly all actives have a fitted effect of over 60% in size;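 for activity change, negative = inhibition: phospho-rpS6 Ser235/236 immunofluorescence normalised to propidium iodide cell stain; percent of cells above a cutoff set by 7.5 nM rapamycin treated wells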
Conditions: Acumen imaging; series mostly up to 37.3 µM; activity change, negative = inhibition: at the top concentration
Procedure, shortened: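 Read-out is immunofluorescent phospho-rpS6 (Ser235/236) normalised to PI-stained cell number, reported as % active cells using a 7.5 nM rapamycin threshold. Cells: WT or Tsc2-/-, p53-/- MEFs, compound-exposed 24 h at 37C; PI count also tracks viability.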
Potency is the fitted concentration of half-maximal effect.

Activity change, negative = inhibition, inactive:
CCN1CCC(N(Cc2ccc(F)cc2)C(=O)Nc2ccc(C)c(F)c2)CC1 -11.5%, CCc1ccc(CN(Cc2ccco2)C(=O)c2cc(-c3ccc(C)c(F)c3)on2)cc1 46.8%, Cc1ccc(-c2nnc(Nc3ccc(O)cc3)c3ccccc23)cc1S(=O)(=O)N1CCCCC1 -7.1%, COc1ccc(S(=O)(=O)N(CCc2ccccc2)CC(=O)Nc2cccc(OC)c2)cc1 3.05%, O=C(CC1(O)C(=O)N(CCc2ccccc2)c2ccc(Br)cc21)c1ccccc1O (stereo not given) -24.1%, Cc1ccc2sc(N(CCCN(C)C)C(=O)c3ccco3)nc2c1C -15.6%, CCCCN(C)CCNC(=O)c1cc2c(=O)n(C)c3ccccc3c2n1C 16.9%, Cc1cccc(N(CC(=O)NCCSc2ccc(Cl)cc2)S(=O)(=O)c2ccccc2)c1C 14.5%, CN(C)c1ccc(Nc2nc3ccccc3n3nnnc23)cc1 46.5%, Cc1ccc(S(=O)(=O)c2nc(-c3ccco3)oc2SC(C)c2ccccc2)cc1 (stereo not given) 2.14%, O=C(CS(=O)(=O)c1cccc2nsnc12)NCc1ccc(Cl)cc1 44.4%, COc1ccc(NC(=O)C(NC(=O)/C=C\c2ccc3c(c2)OCO3)c2ccccc2)cc1 (stereo not given) -25.3%, COc1cc(-c2ccno2)ccc1S(=O)(=O)N1CCN(c2cc(C)ccc2C)CC1 0%, CCOc1ccc(-c2cnc(NCc3ccc(C(F)(F)F)cc3)n2C)cc1 -3.05%, NS(=O)(=O)c1cc(C(=O)O)c(NCc2ccco2)cc1Cl 18.9%, CCCN1C(=O)C(Cc2nc3ccccc3c(=O)n2CC)c2ccccc21 (stereo not given) 44%, CCOC(=O)c1c(NC(=O)COc2ccc(OC)cc2)sc(C(=O)N(CC)CC)c1C 8.8%, CCC(=O)C1=C(c2ccc(F)cc2)N(C(=O)CC)n2cnnc2S1 -17.3%, Cc1ccccc1Oc1nc2ccccn2c(=O)c1/C=C(\C#N)c1nc2ccccc2[nH]1 58.4%, COc1ccc(-c2nc(CCNC(=O)c3c(F)cccc3Cl)cs2)cc1 2.92%, CC(=O)N1CCCc2cc(S(=O)(=O)N(Cc3ccccc3)C(C)C)ccc21 -14.5%, Cc1nn(CC(=O)NCc2ccccc2Cl)c(=O)c2cccn12 -4.58%, Cc1cccc(Oc2coc3cc(OCC(=O)NC4CCCCC4)ccc3c2=O)c1 2.69%, Cc1ccc(NC(=O)c2c(C)oc3ccc(O)c(CN(C)Cc4ccccc4)c23)c(C)c1 18.5%, CC(CNC(=O)c1ccc(Nc2nc3ccccc3n3nnnc23)cc1)c1ccccc1 (stereo not given) 65.1%, Cc1ccc2nc(-c3cccc(NC(=O)c4cccc5ccccc45)c3)oc2c1 47.2%, CCCCN1C(=O)C(O)(c2c(C)[nH]c3ccccc23)c2cc(Br)ccc21 (stereo not given) -22%, CN(C)CCN(Cc1ccco1)C(=O)c1cc2c(s1)-c1ccccc1OC2 1.53%

Potency, active:
Cc1ccc(CS(=O)(=O)c2ncc(Cl)c(C(=O)Nc3nnc(C(C)C)s3)n2)cc1 11.7 µM, CCCCC(CC)CNC(=O)c1ccc(Cn2c(=O)[nH]c3cc(OC)c(OC)cc3c2=O)cc1 (stereo not given) 13.1 µM, CCCOCc1cc(CN2CCN(c3ccccc3OC)CC2)c(O)c2ncccc12 1.47 µM, Fc1ccc(Nc2nc3nonc3nc2Nc2cccc(C(F)(F)F)c2)cc1 5.21 µM, Cc1cccc(-n2cnc3cc(C(=O)NC4CCCCCC4)ccc32)c1 5.21 µM, CCOc1ccc(NC(=O)CSc2oc(-c3ccc(F)cc3)nc2S(=O)(=O)c2ccc(C)cc2)cc1 2.33 µM, COc1ccc2nc(NC(=O)c3nc(S(=O)(=O)Cc4ccccc4F)ncc3Cl)sc2c1 13.1 µM, FC(F)(F)c1cccc(Nc2c3c(nc4ccc(Cl)cc24)CCC3)c1 16.5 µM, CC(C)c1nnc(NC(=O)c2nc(S(=O)(=O)Cc3ccccc3)ncc2Cl)s1 5.21 µM, COc1ccc(OC)c(Nc2c3c(nc4ccccc24)CCC3)c1 0.585 µM, CCCCn1c(=N)n(CCOc2ccccc2OC)c2ccccc21 11.7 µM, CCOc1cc(-c2nnc(SCC(=O)NCc3ccccc3)nc2-c2ccc(OC)c(OCC)c2)ccc1OC 0.927 µM
